From PubChem BioAssay
Shown is part of a subset that was picked to be rich in hits.
VACV Venus inh: vaccinia inhibition (Venus reporter). Potency, µM (doses to about 36.5 µM), without a hit: at the highest dose activity change, negative = inhibition, usual class: inhibitors. actives 0.46% (n = 330,000). Vaccinia virus Venus reporter expression, fluorescence. AID 720580; calls by dose curve; tested in A549 cells; note: potency is the fitted concentration of half-maximal effect; % is set by controls: 0 for no effect and ±100 for the full control effect; nearly all actives have a fitted effect of over 30% in size
Marburg entry inh: Marburg virus entry inhibition; Marburg virus pseudotyped entry inhibition, cell reporter; Potency, µM (top dose mostly 37.8 µM), inactives show at the top dose activity change, negative = inhibition, actives largely listed as inhibitors; actives 1.8% (n = 300,000); calls by dose curve; tested in HEK293 cells; note: potency is the fitted concentration of half-maximal effect; % is set by controls: 0 for no effect and ±100 for the full control effect
VACV mCherry inh: inhibitors of vaccinia virus infection (mCherry reporter signal); Vaccinia virus mCherry reporter infection, fluorescence; Potency, µM (highest dose often 36.5 µM), without a hit: top-dose activity change, negative = inhibition, hits mostly inhibitors; actives 0.63% (n = 310,000); AID 720579; calls by dose curve; tested in A549 cells; note: potency is the fitted concentration of half-maximal effect; % is set by controls: 0 for no effect and ±100 for the full control effect; nearly all actives have a fitted effect of over 35% in size
Shiga toxin inh: blocks Shiga toxin action in Vero cells; inhibition, % at 38.7 µM; Vero cells, Shiga toxin protein synthesis inhibition reporter; AID 2315; actives 9.2% (n = 290,000); in the data active = inhibition mostly above about 28%, no sharp cut-off; inactive = mostly below about 43%; note: 0% is about no effect
LASV entry inh: Lassa virus entry inhibition. Lassa virus pseudotype entry inhibition, cell reporter. Potency, µM (highest dose often 37.9 µM), without a hit: top-dose activity change, negative = inhibition, usual class: inhibitors. actives 1.2% (n = 300,000). AID 540256; calls by dose curve; tested in HEK293 cells; note: potency is the fitted concentration of half-maximal effect; % is set by controls: 0 for no effect and ±100 for the full control effect; nearly all actives have a fitted effect of over 50% in size
Cycloheximide cs: affects cycloheximide protein synthesis inhibition readout, counter-screen | cell reporter, cycloheximide protein synthesis inhibition counterscreen | max response, % | actives 12% (n = 300,000); in the data active = max response mostly above about 13%, no sharp cut-off; inactive = mostly below about 14%; note: read at 38.3 µM for the half of the compounds with a filed dose; 0% is about no effect
The depositor's hits bear a star; i = inactive; ? = inconclusive; / = not tested or not shown; [ ] = another dose, or the depositor's remark.

SMILES | VACV Venus inh | Marburg entry inh | VACV mCherry inh | Shiga toxin inh | LASV entry inh | Cycloheximide cs
CN1N=C(/C=C/c2ccccc2)CCC1=O | -13% | ? | i | 88* | 15% | 28*
COCc1ccc(C(=O)N2CCOc3ccc(CN4CCN(c5ccc(F)cc5)CC4)cc3C2)o1 | -31% | / | -5% | / | / | /
NCCNS(=O)(=O)c1cccc2c(Cl)cccc12 | / | 11µM* | / | -9 | -29% | -8
CCn1c(SCC(=O)Nc2ccc3c(c2)OCO3)nnc1C(C)C | -5% | -5%[46.1 µM] | i | -8 | 5%[46.1 µM] | -2
COc1cc(N2CCN(C(C)C)CC2)ccc1Nc1nc(Nc2cccc3ncccc23)c2cc[nH]c2n1 | / | / | / | / | 20µM* | /
Cc1ccccc1OCC(=O)OCC(=O)Nc1ccc2c(c1)OCO2 | -4% | -5% | -8% | / | 0% | /
Cn1nnc2cc(NC(=O)Nc3cccc(Cl)c3)ccc21 | / | / | / | 52* | / | 37*
COc1ccccc1Oc1ccc2c(c1)C(=O)N(c1cccc3ncccc13)C2=O | -16% | ? | -6% | 66* | -12% | 41*
O=C(Nc1nc2c(s1)CCCC2)c1ccc(S(=O)(=O)N2CCCc3ccccc32)cc1 | -26% | 23µM* | i | 11 | ? | 10*
COc1cn(CC(=O)Nc2c(C)cc(C)cc2C)c(CN2CCCCC2)cc1=O | -14% | / | -6% | / | 2%[46.1 µM] | /
CC1(C)OC(=O)N(c2ccccc2)C12C=Cc1cc(Br)ccc1O2 (configuration not stated) | / | 18µM* | / | -13 | -11% | -2
CCCCc1nc2c(c3c1C[C@H](C)OC3)CN(S(=O)(=O)c1ccc(NC(C)=O)cc1)CC2 | / | 25%[14.2 µM] | / | / | / | /
O=C(c1ccc(CSc2nc3ccncc3[nH]2)cc1)N1CCN(c2cccc(Cl)c2)CC1 | ? | ? | ? | 12 | 26µM* | -4
COc1cccc(Nc2nc(C(N)CCc3ccccc3)cs2)n1 (configuration not stated) | -16% | / | 9% | / | / | /
CCOc1ccc2[nH]c3c(N4CCN(C(=O)c5ccco5)CC4)ncnc3c2c1 | -24% | ? | 13µM* | -4 | ? | 0
Cc1c(C(=O)NCc2cccs2)oc2ccccc12 | / | ? | / | 30* | -24% | 19*
CC(=O)Nc1ccc2nc(SCc3ccccc3)sc2c1 | -10% | 2%[46.1 µM] | -21% | / | 11%[46.1 µM] | /
COc1cccc(NC(=O)C2C3CC4OC(=O)C2C4C3)c1 (configuration not stated) | -27% | ? | / | -8 | 9% | -3
COc1ccc2c(Cl)cc(NC(=O)Nc3c(C)cccc3C)nc2c1 | ? | / | -15% | / | / | /
C[C@H]1CN([C@@H](C)CO)C(=O)CCCn2nncc2CO[C@@H]1CN(C)Cc1ccncc1 | -15% | / | -12% | / | / | /
Cc1ccc(-c2cc3c(nn2)-c2ccccc2C3=O)cc1 | 3% | / | ? | 25* | / | 22*
Cc1c(C(=O)NC2CCN(Cc3ccccc3)C2)oc2ccc(Br)cc12 (configuration not stated) | -5% | ? | -11% | 78* | ? | 14*
CCc1cccc(CC)c1NC(=S)NCCc1c(C)[nH]c2ccccc12 | ? | ? | 10µM* | -13 | ? | -3
COc1ccc(C(=O)NCCN(C)C)c2nc3ccccc3cc12 | 6.3µM* | 1.3µM* | 1µM* | / | ? | /
C=CC[C@@H]1C=CC(O/N=C/C[C@@H]2C=C[C@H](OC(C)=O)[C@@H](COC(C)=O)O2)[C@@H](CO)O1 (some centres not stated) | / | 4%[14.2 µM] | / | / | / | /
SMILES | VACV Venus inh | Marburg entry inh | VACV mCherry inh | Shiga toxin inh | LASV entry inh | Cycloheximide cs
CN(C)c1ccc(N=Cc2ccco2)cc1 | -9% | -21% | i | 99* | -3% | 55*
CC1(C)CC(=O)C([C@H]2C3=C(CC(C)(C)CC3=O)Oc3ccccc32)C(=O)C1 | / | -5%[46.1 µM] | / | / | / | /
O=C(c1cc(-c2cccs2)on1)N1CCN(C(c2ccccc2)c2ccccc2)CC1 | -13% | ? | -14% | -2 | ? | 7
Cc1cccc(C)c1C(OCCN(C)C)C1CCCCC1 (configuration not stated) | -11% | 21µM* | -10% | -11 | ? | -4
O=C(N/N=C/c1ccco1)c1ccccc1OCc1ccccc1Cl | / | ? | / | -30 | 0% | 19*
O=C(CSc1nnc(-c2ccccc2)o1)Nc1ccccc1F | -9% | / | -8% | 6 | / | 23*
CC(=O)c1sc(NC(=O)CCOc2ccccc2)nc1C | / | / | / | 77* | / | 34*
CN(C)CC(C)(O)c1ccc2c(c1)CN(Cc1cccn1-c1cccnc1)CCO2 (configuration not stated) | -7% | / | -15% | / | / | /
O=C(Cc1ccccc1F)Nc1cccc2cccnc12 | -27% | 7% | -2% | 29* | ? | 24*
COc1ccc(/C=N/N2CCN(C3c4ccccc4-c4ccccc43)CC2)cc1O | -18% | ? | -13% | -2 | -16% | 9
Cc1noc(NS(=O)(=O)c2ccc(N/C=C/C(=O)c3ccc4c(c3)OCO4)cc2)c1C | / | ? | / | 120* | 12% | 59*
O=C(NCc1ccccc1)c1ccc(NC(=O)C2CCCC2)cc1 | -15% | / | i | / | 5%[46.1 µM] | /
CCOC(=O)N/N=C1/C[C@@H](O)[C@@H](O)[C@@H]2[C@@H]3C(=O)N(C4CCCCC4)C(=O)[C@H]3CC[C@H]12 | / | -25%[14.2 µM] | / | / | / | /
CCOc1nc(NC(=O)NS(=O)(=O)Oc2cccc(Cl)c2)nc(-c2ccccc2)n1 | -9% | ? | -15% | -17 | 28% | 17*
CCCCSc1nnc(-c2ccc(NC(C)=O)cc2)n1C | -11% | 9% | -14% | -9 | 1% | -6
COc1cccc(CN(C(=O)c2cccc(C)c2)C2CCS(=O)(=O)C2)c1 (configuration not stated) | -7% | ? | -4% | / | -4%[46.1 µM] | /
CSc1cc(-c2ccncc2)nc(-c2ccc(Cl)cc2)c1 | -22% | 4.5µM* | ? | -3 | 14% | -3
CC(=O)c1cc2c(=O)c3cc(C)ccc3oc2nc1C | -24% | 0% | / | 121* | ? | 30*
COc1cc(C(=O)Nc2cccc(-c3nc4cc(C)ccc4o3)c2)cc(OC)c1OC | -5% | 8% | -4% | 81* | 2% | 17*
O=C(Nc1nccs1)c1ccc(-c2ccc(F)c(Cl)c2)o1 | / | / | / | 102* | / | 45*
O=C(NNc1nc(-c2ccccc2)cs1)c1ccccc1 | -7% | ? | -25% | 40 | ? | 19
CN1C(C(=O)NCc2ccco2)=CC(c2ccc(F)cc2)=NS1(=O)=O | / | / | / | 8 | / | -2
Cc1ccc(S(=O)(=O)/N=C(\N)Nc2nc(C)c3ccccc3n2)cc1 | -28% | ? | -15% | 16 | 1% | 21*
O=C(N/N=C/c1ccc(OC(=O)c2cccc(F)c2)cc1)c1cccnc1 | -9% | 22%[46.1 µM] | -13% | 22 | 14% | -3
CCCn1c2ccccc2c2cnn(CC(=O)NCCCN3CCN(c4ccccc4)CC3)c(=O)c21 | -7%[7.34 µM] | / | -4%[7.34 µM] | 2 | / | -3
Cc1ccccc1CN1C(=O)C(C)Sc2ccc(-c3ccco3)cc21 (configuration not stated) | 7% | / | 0% | / | / | /
O=C(NCc1cccnc1)c1nn(-c2ccccc2F)nc1CO | -15% | 12%[46.1 µM] | -12% | / | 4%[46.1 µM] | /
c1ccc(-c2cn3c(n2)-c2ccccc2C3)cc1 | -26% | ? | -13% | 45* | 4.5µM* | 26*
COc1ccc(Cn2ccc3nc(C)c(C(=O)Nc4cc(OC)c(OC)c(OC)c4)cc3c2=O)cc1 | 7% | / | -7% | / | 5%[46.1 µM] | /
